PriA SSB inh = inhibitors of Klebsiella pneumoniae PriA binding to SSB C-terminal tail, primary screen, biochemical, AlphaScreen; AlphaScreen SSBct-PriA binding, biotinylated peptide; inhibition, % at 33 µM; actives 0.6% (n = 430,000); in the data active = inhibition mostly above about 37%, no sharp cut-off; inactive = mostly below about 20%;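 also: plate controls were negative control peptide for no effect and reference peptide for full effect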
Vc quorum ag = inducers of Vibrio cholerae quorum light production without autoinducers, primary screen, BH1578 luxS cqsA deficient, single point; V. cholerae BH1578 lux reporter, luminescence, 6 h; actives 0.16% (n = 350,000); AID 588436, 2011; activation, % at 18.7 µM; in the data active = activation mostly above about 9.7%, no sharp cut-off
TcdB inh = TcdB glycohydrolase inhibitors, primary screen, biochemical, single point, plate reader; Toxin B (Clostridioides difficile), P18177; TcdB glycohydrolase enzymatic assay; inhibition, % at 9.99 µM; actives 0.24% (n = 350,000); in the data active = inhibition above about 10%
PrPC TRFRET = inhibitors of human cell surface prion protein PrPC, primary screen, cell-based, TR-FRET. Major prion protein (Homo sapiens), P04156. TR-FRET read-out. inhibition, % at 13.8 µM. actives 0.43% (n = 370,000); in the data active = inhibition above about 24%; also: 0% = median of the test wells and 100% = reference compound wells
DUSP3 inh = VHR1 phosphatase inhibitors, primary screen, biochemical, absorbance, uHTS. Dual specificity protein phosphatase 3 (Homo sapiens), P51452. AID 1654, 2009. recombinant VHR phosphatase, pNPP absorbance. inhibition, % at 13.3 µM. actives 0.52% (n = 290,000); in the data active = inhibition above about 50%
Target sequence (P51452 whole entry, looked up): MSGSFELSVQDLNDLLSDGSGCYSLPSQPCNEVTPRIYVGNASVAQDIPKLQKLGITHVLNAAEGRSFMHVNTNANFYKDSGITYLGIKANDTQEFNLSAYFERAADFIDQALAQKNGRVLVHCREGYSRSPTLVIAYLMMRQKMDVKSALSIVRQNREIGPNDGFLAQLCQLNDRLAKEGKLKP
CCHF vOTU inh = CCHFV vOTU protease inhibitors, primary screen, biochemical, Pep-AMC substrate, fluorescence; Crimean-Congo hemorrhagic fever virus L polyprotein viral ovarian tumor (vOTU) protease …; inhibition, % at 11.5 µM; actives 0.55% (n = 370,000); AID 651958, 2012; in the data active = inhibition above about 30%; also: 0% = vehicle wells with enzyme and 100% = no enzyme wells
The depositor's hits bear a star; i = inactive; . = no result shown; ! = not confirmed by another sample. Most compounds without a hit are left out; they make up all but 1.5% or so of the library.

SMILES | PriA SSB inh | Vc quorum ag | TcdB inh | PrPC TRFRET | DUSP3 inh | CCHF vOTU inh
O=C(NCC(=O)N1CCN(Cc2ccccc2)CC1)c1ccc(Cl)cc1 | 0 | -1 | -1 | 0 | 57* | -6
c1ccc(CSc2ccc(-c3ccccn3)nn2)nc1 | 89* | -1 | 1 | 6 | 2 | -9
Oc1ccc(Nc2ccnc3cc(Cl)ccc23)cc1 | 0 | -1 | -2 | -4 | 7 | 6
C=CCN1CCN(C(=O)c2ccc(-c3ccccc3)cc2)CC1 | 1 | i | 0 | -5 | 8 | -10
Cc1ccc(Cl)c(-n2nnc(C(=O)Nc3ccc(F)cc3)c2C)c1 | -6 | . | . | . | . | .
CN(C)c1ccc(CCCNC(=O)c2cccc(C(F)(F)F)c2)cc1 | 8 | . | . | . | . | .
COc1cccc(-n2c(SCC(=O)N3CCOCC3)nnc2-c2c[nH]c3ccccc23)c1 | -9 | -1 | 11* | 4 | 21 | -11
Cc1cccc(NS(=O)(=O)c2ccc(C)c(C(=O)NC3CCN(Cc4ccccc4)CC3)c2)c1 | 47* | i | 2 | 3 | . | -14
Cc1cccc(NC(N)=S)c1 | 2 | i | 2 | 2 | 20 | 10
COc1ccc(C(C(=O)NCC2CCCO2)N(C(=O)CNC(=O)c2ccco2)c2cc(C)ccc2C)cc1OC (stereo not drawn) | -1 | i | 1 | -2 | 53* | -3
O=C(Nc1nc(-c2ccccn2)cs1)c1ccc([N+](=O)[O-])o1 | 51* | 0 | 1 | -1 | 10 | 0
C=CCSc1nsc(NC(=O)Nc2ccc(F)cc2)n1 | -8 | -1 | 0 | 37* | 18 | -3
CC(C)=NNc1nc2ccccc2[nH]1 | 69* | . | . | . | . | .
CC(C)OC(=O)CCC(=O)Nc1nc2ccccc2s1 | 4 | 0 | 1 | 2 | 52* | -3
Cn1nc(CNC(=O)c2cc(-c3ccccc3)on2)c2c1CCCC2 | -2 | . | . | . | . | .
Cc1cc(N)ccc1NC(=O)c1ccccc1 | -6 | i | . | 0 | 15 | 2
COc1cc(C(=O)Nc2scc(-c3ccccc3)c2C(=O)O)cc(OC)c1OC | 0 | i | 13* | -1 | 14 | 4
COC(=O)Nc1ccc2c(c1)CCN2C(C)=O | -14 | . | . | . | . | .
COc1ccc(Oc2ccccc2/C=N/O)cc1 | . | -1 | . | 1 | 24 | 8
COc1ccc(-c2cc(=Nc3ccc(C)cc3)c3ccccc3o2)cc1 | 10 | -3 | . | -7 | 5 | -15
OCCNc1nc(Nc2ccc(Br)cc2)nc2ccccc12 | -6 | . | 1 | -7 | 20 | 8
O=C(N/C(=C/c1ccc(Br)cc1)C(=O)N1CCOCC1)c1ccco1 | -16 | 0 | 0 | -6 | 0 | -1
CN(C)C(=O)N1CCN(c2nc(-c3ccccc3)cs2)CC1 | 7 | 2 | -1 | 2 | 53* | 4
CC(=O)c1cccc(NC(=O)CC2SC(=NN=Cc3ccccc3)NC2=O)c1 (stereo not drawn) | -11 | . | . | . | . | .
Cc1ccnc(N2C(=O)c3ccccc3C2=O)c1 | 0 | i | 15* | -1 | 27 | -11
SMILES | PriA SSB inh | Vc quorum ag | TcdB inh | PrPC TRFRET | DUSP3 inh | CCHF vOTU inh
CCOc1ccccc1NC(=O)NC(=O)N(C)S(C)(=O)=O | -11 | 0 | 1 | 6 | 14 | 0
Cc1onc(-c2ccccc2Cl)c1C(=O)NCc1ccccc1 | -11 | i | 1 | -1 | 16 | 1
O=C(CNC(=O)c1ccccc1Br)N/N=C/c1ccc(O)cc1 | . | 0 | 13* | 1 | 13 | 10
Cc1cccc(N=NC(=S)NNc2cccc(C)c2)c1 | 52* | -4 | -4 | 0 | . | 11
c1cnc2c(c1)ccc1ncccc12 | -1 | i | 0 | 0 | -4 | 2
O=C(CSc1cccc2cccnc12)Nc1cc(Cl)cc(Cl)c1 | 57* | . | . | . | . | .
Cc1ccc(C)c(NC(=S)N(Cc2cccc(Br)c2)CC2CCC(C(=O)O)CC2)c1 (stereo not drawn) | -18 | 0 | 1 | 4 | 16 | -5
Cc1cccc(N=C2NN=C(c3ccc4c(c3)OCCO4)CS2)c1 | 27 | i | 0 | 9 | 26 | -9
Cc1ccc(NC(=O)c2sccc2S(=O)(=O)N(C)c2ccc(Cl)cc2)cc1 | -14 | . | . | . | . | .
NC(=O)c1ccc(NC(=O)C2CCN(c3ccc(-c4cccs4)nn3)CC2)cc1 | 0 | . | . | . | . | .
COc1cc2nc(N3CCNCC3)nc(N)c2cc1OC | 46* | -11 | . | 4 | -5 | -56
